# Source: PubChem BioAssay (NCATS)
# Several values for one entry are separate records, joined by “and”; a condition that tells them apart may be missing. Equal values may be shown once. Results filed as inconclusive are left out. Activity calls are given as the source filed them. Unless noted, calls come from the whole dose curve; as a rule, active = well fitted curve in the direction sought with a large enough effect; inconclusive = small, poorly fitted or top-dose-only effect, or another doubt; inactive = no such curve, though single readings can be large; an effect the other way counts as inactive or inconclusive.
# What was measured:
# [1] = Validation of Assay for Modulators of Lamin A Splicing (AID 1459; active = well fitted curve in the direction sought with a large enough effect in the signal ratio; the % refers to the signal ratio;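 note: cells exposed to compound for two days before reading; 0% is about no effect; ratio rise marks activators and ratio drop marks inhibitors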)
# Method in brief: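 S3 HeLa stably expressing lamin A-EGFP splicing minigene and DsRed2, 600 cells/well in Opti-MEM with 2% FBS, treated 48 h at 37C; laser-scanning cytometry gives GFP/RFP total intensity ratio; ancitabine positive control, 0.5% DMSO vehicle.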
# [2] = qHTS Assay for Lipid Storage Modulators (AID 1519; calls by dose curve; for activity change, negative = inhibition: % is set by controls: 0 for no effect and ±100 for the full control effect); conditions: Drosophila S3 cells, BODIPY lipid droplet/cell ratio, laser cytometry, cells loaded with oleic acid; for activity change, negative = inhibition: at 57.5 µM (top of the series)
# Method in brief: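 Cells seeded at 5,000 per well were treated with compounds over a concentration series and loaded with oleic acid (400 uM, as added). Lipid droplet fluorescence (488 nm excitation, 500-530 nm channel) was read by laser-scanning cytometry and normalized to 20 uM Triacsin C.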
# [3] = biological target: Alpha-galactosidase A (Homo sapiens) (UniProt P06280); assay: Counterscreen for Glucocerebrosidase Inhibitors: qHTS Assay for Human alpha-Galactosidase at pH 4.5 (AID 992); note: 0% is about no effect
# Method in brief: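 Enzyme at 2 nM final was combined with compound (0.7 nM to 77 uM) and 80 uM 4-methylumbelliferyl alpha-D-galactopyranoside in 50 mM citric acid, 0.005% Tween-20, pH 4.5. After 20 min at room temperature, fluorescence was read (Ex 365/Em 440 nm); AC50 came from Hill fits.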
# [4] = biological target: alpha-glucosidase (Oryza sativa, rice) (UniProt Q653V4); assay: Counterscreen for Glucocerebrosidase Inhibitors: qHTS Assay for Rice alpha-Glucosidase at pH 5.0 (AID 997);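 note: 0% = full activity with enzyme and -100% = basal without enzyme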
# Method in brief: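 Rice alpha-glucosidase (4 nM final) with 400 uM 4-methylumbelliferyl-alpha-D-glucopyranoside in citrate buffer pH 5.0, 20 min at room temperature, stopped at pH 10; fluorescence 365/440 nm, compounds 0.7 nM–77 uM, AC50 from Hill fits.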
# [5] = Cell Viability - LYMP2-018 (AID 985);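 note: compound exposure lasted 24 hr at 37 °C; plate controls were DMSO only for no effect and tetraoctylammonium bromide at 92 µM for full effect; nearly all actives have a fitted effect of over 50% in size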
# Method in brief: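 Human lymphoblastoid cells (2500/well) were pre-incubated 5 hr at 37 C, then exposed to compounds for 24 hr at 37 C in complete medium. Viability was read as intracellular ATP by CellTiter-Glo luminescence; AC50 values came from Hill-equation fits.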
# [6] = Cell Viability - LYMP2-020 (AID 986);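 note: plate controls were DMSO only for no effect and tetraoctylammonium bromide at 92 µM for full effect; nearly all actives have a fitted effect of over 55% in size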
# Method in brief: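 Human lymphoblastoid cells, 2500/well, were pre-incubated 5 hr at 37 C, then exposed to compounds for 24 hr at 37 C in complete medium. Intracellular ATP was read by CellTiter-Glo luminescence, and AC50 was derived by Hill fitting of concentration-response data.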
# [7] = Cell Viability - LYMP2-022 (AID 987);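 note: 0% = DMSO alone and full effect = tetraoctylammonium bromide at 92 µM; nearly all actives have a fitted effect of over 55% in size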
# Method in brief: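 Human lymphoblastoid cells, 2500/well, preincubated 5 hr at 37 C, then exposed to compounds over a concentration range for 24 hr at 37 C in complete medium. Viability read as intracellular ATP by CellTiter-Glo luminescence after 30 min at room temperature; AC50 from Hill fits.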
# [8] = Cell Viability - LYMP2-026 (AID 989); note: % is set by controls: 0 for no effect and ±100 for the full control effect; nearly all actives have a fitted effect of over 50% in size
# Method in brief: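 Human lymphoblastoid cells (2500/well) in complete medium were preincubated 5 hr at 37 C, then exposed to compounds for 24 hr at 37 C. Cellular ATP was read by CellTiter-Glo luminescence; AC50 from Hill-equation fits of concentration-response data.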
# [9] = Cell Viability - LYMP1-002 - Assay at 24 hr (AID 993); note: % is set by controls: 0 for no effect and ±100 for the full control effect
# Method in brief: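 Human lymphoblastoid LYMP1-002 cells, 2500/well in complete medium, were treated with compounds for 24 h at 37 C; intracellular ATP was read by CellTiter-Glo luminescence. AC50 values came from Hill-equation fits of qHTS concentration-response data.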
# [10] = Cell Viability - LYMP1-002 - Assay at 40 hr (AID 994);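 note: 0% = DMSO only and full inhibition = 92 µM tetraoctylammonium bromide; nearly all actives have a fitted effect of over 60% in size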
# Method in brief: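 Human lymphoblastoid cells, 2500/well in complete medium, were preincubated 5 hr at 37 C, then exposed to compounds for 40 hr at 37 C. Intracellular ATP was read by CellTiter-Glo luminescence after 30 min at room temperature; AC50 from Hill-equation fits.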
# [11] = measured here: cell count channel max response
# [12] = measured here: lipid channel max response
# Alpha-galactosidase A (Homo sapiens), sequence (P06280 whole entry, looked up): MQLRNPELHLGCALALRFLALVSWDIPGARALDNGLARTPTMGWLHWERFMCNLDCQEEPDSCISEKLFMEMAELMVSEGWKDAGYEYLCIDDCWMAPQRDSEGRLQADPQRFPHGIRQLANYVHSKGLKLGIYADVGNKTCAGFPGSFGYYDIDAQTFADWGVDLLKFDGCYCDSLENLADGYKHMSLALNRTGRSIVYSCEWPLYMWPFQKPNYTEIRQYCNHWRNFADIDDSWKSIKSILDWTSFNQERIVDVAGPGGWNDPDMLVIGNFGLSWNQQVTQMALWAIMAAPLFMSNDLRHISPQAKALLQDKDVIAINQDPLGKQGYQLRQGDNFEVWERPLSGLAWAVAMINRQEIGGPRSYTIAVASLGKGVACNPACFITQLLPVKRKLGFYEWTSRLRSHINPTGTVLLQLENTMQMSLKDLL
structure (smiles),measurement,setting,value
Cc1ccc(C(=O)O[C@H](C(=O)O)[C@@H](OC(=O)c2ccc(C)cc2)C(=O)O)cc1 (tested in a mixture with another compound),outcome,[1],inactive
same,"activity change, negative = inhibition",[2],-0.359% (inactive)
same,max response,[2]; [11],35.2%
same,max response,[2]; [12],38.6%
O=C(O)[C@@H]1C[C@H](C(=O)O)N1,outcome,[1],inactive
OC[C@H]1O[C@@H](n2cnc3c(NC4CCCCC4)ncnc32)[C@H](O)[C@@H]1O,outcome,[1],inactive
same,"activity change, negative = inhibition",[2],0.866% (inactive)
same,max response,[2]; [11],-23.3%
same,max response,[2]; [12],-24.5%
COc1cc2nc(N3CCN(C(=O)OCc4ccccc4)C(C(=O)NC(C)(C)C)C3)nc(N)c2cc1OC (centres undefined),outcome,[1],inactive
same,"activity change, negative = inhibition",[2],1.16% (inactive)
same,max response,[2]; [11],38.8%
same,max response,[2]; [12],39.8%
COc1cc2c(CCNC(C)=O)c[nH]c2cc1Cl,outcome,[3],inactive
same,outcome,[4],inactive
same,outcome,[1],inactive
same,"activity change, negative = inhibition",[2],-11.4% (inactive)
same,max response,[2]; [11],-19%
same,max response,[2]; [12],-30.9%
O=C(O)/C=C/C(O)c1ccc(Cl)cc1 (centres undefined),outcome,[1],inactive
CN[C@H](CC(C)C)C(=O)N[C@H]1C(=O)N[C@@H](CC(N)=O)C(=O)N[C@H]2C(=O)N[C@H]3C(=O)N[C@H](C(=O)N[C@H](C(=O)O)c4cc(O)cc(O)c4-c4cc3ccc4O)[C@H](O)c3ccc(c(Cl)c3)Oc3cc2cc(c3O[C@@H]2O[C@H](CO)[C@@H](O)[C@H](O)[C@H]2O[C@H]2C[C@](C)(N)[C@H](O)[C@H](C)O2)Oc2ccc(cc2Cl)[C@H]1O,outcome,[1],inactive
O=C(O)CC1CCCc2ccccc2C1O (centres undefined),outcome,[1],inactive
O=C(O)CNC(=O)C(CS)Cc1ccccc1 (centres undefined),outcome,[1],inactive
same,"activity change, negative = inhibition",[2],0.149% (inactive)
same,max response,[2]; [11],-2.09%
same,max response,[2]; [12],-2.71%
CN1C2CCC1CC(OC(=O)C(O)c1ccccc1)C2 (centres undefined),outcome,[1],inactive
same,"activity change, negative = inhibition",[2],9.19% (inactive)
same,max response,[2]; [11],16.5%
same,max response,[2]; [12],28.9%
NC(CCCP(=O)(O)O)C(=O)O (centres undefined),outcome,[1],inactive
same,"activity change, negative = inhibition",[2],0.0706% (inactive)
same,max response,[2]; [11],-11.8%
same,max response,[2]; [12],-9.55%
Ic1ccc(N2CCN(Cc3c[nH]c4ncccc34)CC2)cc1,outcome,[3],inactive
same,outcome,[4],inactive
same,outcome,[1],inactive
same,"activity change, negative = inhibition",[2],0.316% (inactive)
same,max response,[2]; [11],-23.2%
same,max response,[2]; [12],-22.2%
CC(C)NCC(O)COc1cccc2ccccc12 (centres undefined),Potency,[5],inactive
same,Potency,[6],inactive
same,Potency,[7],inactive
same,Potency,[8],inactive
same,Potency,[9],inactive
same,Potency,[10],inactive
same,outcome,[1],inactive
same,"activity change, negative = inhibition",[2],10.9% (inactive)
same,max response,[2]; [11],7.26%
same,max response,[2]; [12],23.9%
CN1CCC[C@H]1c1cccnc1,Potency,[5],inactive
same,Potency,[6],inactive
same,Potency,[7],inactive
same,Potency,[8],inactive
same,Potency,[9],inactive
same,Potency,[10],inactive
same,outcome,[1],inactive
same,"activity change, negative = inhibition",[2],2.76% (inactive) and 1.23% (inactive)
same,max response,[2]; [11],8.37% and -8.82%
same,max response,[2]; [12],10.7% and -7.32%
CC(=O)N[C@H](C(=O)O)C(C)(C)SN=O,outcome,[1],inactive
Oc1ccc(C2CNCc3sccc32)cc1O (centres undefined),outcome,[1],inactive
same,"activity change, negative = inhibition",[2],-2.2% (inactive)
same,max response,[2]; [11],25.9%
same,max response,[2]; [12],25.8%
CN1[C@@H](CC(=O)c2ccccc2)CCC[C@H]1C[C@H](O)c1ccccc1,outcome,[1],inactive
same,"activity change, negative = inhibition",[2],-1.25% (inactive)
same,max response,[2]; [11],24.6%
same,max response,[2]; [12],23.7%
C=CC(N)CCC(=O)O (centres undefined),outcome,[1],inactive
same,"activity change, negative = inhibition",[2],4.04% (inactive)
same,max response,[2]; [11],13.5%
same,max response,[2]; [12],19.4%
CN(C)CCC(c1ccc(Cl)cc1)c1ccccn1 (centres undefined),Potency,[5],inactive
same,Potency,[6],inactive
same,Potency,[7],inactive
same,Potency,[8],inactive
same,Potency,[9],inactive
same,Potency,[10],inactive
same,outcome,[1],inactive
same,"activity change, negative = inhibition",[2],1.75% (inactive)
same,max response,[2]; [11],45.4%
same,max response,[2]; [12],46%
O=C(/C=C/c1ccc(O)cc1)c1ccc(O)cc1O,outcome,[1],inactive
same,"activity change, negative = inhibition",[2],6.63% (inactive) and 0.947% (inactive)
same,max response,[2]; [11],1.72% and 46.2%
same,max response,[2]; [12],5.97% and 48.5%
CC1(C)CCC=[N+]1[O-],outcome,[3],inactive
same,outcome,[4],inactive
same,outcome,[1],inactive
same,"activity change, negative = inhibition",[2],0.483% (inactive)
same,max response,[2]; [11],-28.1%
same,max response,[2]; [12],-25.6%
NC(N)=NC(=O)c1nc(Cl)c(N2CCCCCC2)nc1N,outcome,[3],inactive
same,outcome,[4],inactive
same,outcome,[1],inactive
same,"activity change, negative = inhibition",[2],-1.28% (inactive) and 0.178% (inactive)
same,max response,[2]; [11],5.25% and -33%
same,max response,[2]; [12],6.67% and -33.1%
CCCCC/C=C\CC(O)/C=C/c1cccc(CC(O)CCCCO)n1 (centres undefined),outcome,[1],inactive
NCCSSCCN,outcome,[3],inactive
same,outcome,[4],inactive
same,outcome,[1],inactive
same,"activity change, negative = inhibition",[2],3.98% (inactive)
same,max response,[2]; [11],9.22%
same,max response,[2]; [12],16.2%
CC(C)(C)NCC(O)COc1nsnc1N1CCOCC1 (centres undefined),outcome,[1],inactive
COc1cccc(OC)c1OCCNCC1COc2ccccc2O1 (centres undefined),outcome,[1],inactive
same,"activity change, negative = inhibition",[2],3.94% (inactive) and -4.43% (inactive)
same,max response,[2]; [11],10.2% and -61.3%
same,max response,[2]; [12],14.3% and -62.3%
Fc1cccc(/C=N/N=C/c2cccc(F)c2)c1,outcome,[1],inactive
same,"activity change, negative = inhibition",[2],2.18% (inactive)
same,max response,[2]; [11],-17.3%
same,max response,[2]; [12],-14.5%
NCCCCC(=O)O,outcome,[3],inactive
same,outcome,[4],inactive
same,outcome,[1],inactive
same,"activity change, negative = inhibition",[2],7.28% (inactive) and -0.299% (inactive)
same,max response,[2]; [11],-8.72% and -47.7%
same,max response,[2]; [12],11.7% and -48.3%
CC1CN(S(=O)(=O)c2cccc3cnccc23)CCN1 (centres undefined),outcome,[1],inactive
same,"activity change, negative = inhibition",[2],1.97% (inactive)
same,max response,[2]; [11],5.7%
same,max response,[2]; [12],7.5%
COc1cc(C(O)CO)ccc1OS(=O)(=O)O (centres undefined),outcome,[1],inactive
same,"activity change, negative = inhibition",[2],0.915% (inactive)
same,max response,[2]; [11],-36.7%
same,max response,[2]; [12],-37%
